Out of some 200,000 compounds screened, about 18,000 (9%) were called active. Rule as the data show it: active = inhibition above about 50%; inactive = the rest. Many of the other results were omitted from the sample, so actives are more common in it than they were.

In PubChem BioAssay AID1063 (University of Pittsburgh Molecular Library Screening Center, 2008) one finds inhibition data, which are given here for 96 compounds.

This assay in a line: Leishmania major promastigote growth inhibition, primary screen (AID 1063).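 Also: promastigotes grown with compound for 44 hours at 28 °C.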 Conditions: Leishmania major promastigotes, resazurin fluorescence viability; at 10 µM; stronger effect = higher value. On the technique in general: The colour change of resazurin is a common sign of viable cells or microbes.
On to `COc1ccc(CN2CCNC(=O)C2CC(=O)N(C)Cc2ccccn2)cc1OC` (stereo unspecified), for which the inhibition is 0.79% (inactive).
Turning to `CN1CCN(c2ccc(NC(=O)COc3ccc(Cl)cc3Cl)cc2)CC1`, the inhibition was 98.7% (active).
Regarding `C#CCNC(=O)C1=C[C@@H](c2ccccc2)[C@H](CCCO)[C@@H](OCC)O1`, the inhibition is -3.12% (inactive).
Consider `Cc1nc(NC(=O)c2cccc(Cl)c2)sc1-c1csc(Nc2cccc(Cl)c2)n1`, for which the inhibition was 6.25% (inactive).
Next, `Cc1cccc(N(C(=O)Cc2cccs2)C(C(=O)NCc2ccco2)c2ccncc2)c1` (stereo unspecified): 6.9% (inactive); `CCn1c(COc2ccc(OC)cc2)nnc1SCC(=O)Nc1cc(OC)ccc1OC`: 60.8% (active); `COc1ccc(C)cc1-n1nnnc1SCc1nc2ccccc2c(=O)[nH]1`: 2.27% (inactive).
With `COc1ccccc1CNC(=O)CN1CCC(n2cnc3cc(F)ccc32)CC1` the figure was 0.36% (inactive); with `CS(=O)(=O)c1sc2nc(-c3ccccc3)cc(-c3ccccc3)c2c1N`, 3.87% (inactive).
Turning to `CCOC(=O)C1(S(=O)(=O)c2ccccc2)CCN(Cc2ccccc2)CC1`, the inhibition is 1.91% (inactive).
With `Cc1cc(C)n2nc(C(=O)N(C)C(c3ccccc3)c3ccccc3)nc2n1` the figure was 0.1% (inactive); with `Cc1ccc(C(C)C)cc1OCCN1CCCC1`, 92.5% (active); with `Cc1ccc(O)c(NC(=S)NC(=O)COc2ccc(Br)cc2)c1`, -2.21% (inactive).
Next, `Cn1c(=O)c2c(ncn2CCc2ccccc2)n(C)c1=O`: -0.5% (inactive).
With `Cn1c(=O)n(C)c(=O)n(CC(=O)N2CCCCC2)c1=O` the figure was -4.15% (inactive).
For the compound `N#CCSc1nc2ccccc2c(=O)n1-c1ccccc1`, the inhibition was 4.35% (inactive).
Next, `CCc1ccc2c(c1)C(c1ccc([N+](=O)[O-])cc1)=NNC(c1ccccc1)=N2`: 60.2% (active); `COc1ccc(C/C(C)=N/NC(=O)c2cc(C)oc2C)cc1`: 2.67% (inactive); `COc1ccc(C(=O)Nc2ccc(N3CCC(C)CC3)cc2)cc1Br`: -6.43% (inactive).
As for `O=C(c1cccc(F)c1)N1CCN(c2ccc([N+](=O)[O-])c3cccnc23)CC1`, the inhibition is 45.7% (inactive).
As for `Cc1cccc(Nc2ccccc2C(=O)NCc2ccco2)c1C`, the inhibition was 38.2% (inactive).
With `CCc1nc2ccccc2c(C(=O)OC2CCCCC2=O)c1C` (stereo unspecified) the figure was 7.85% (inactive); with `CCC(=O)c1ccc(OCC(O)CN2CC(C)OC(C)C2)cc1` (stereo unspecified), 87.5% (active).
Next, `O=C(N/N=C/c1ccco1)c1ccc(NC(=O)C2CC2)cc1`: 5.98% (inactive); `O=C(Cc1ccc(Cl)c(Cl)c1)Nc1ccc(SC(F)F)cc1`: 4.28% (inactive).
With `COC(C(=O)NCc1ccccc1C)c1ccccc1` (stereo unspecified) the figure was -3.9% (inactive).
Take `COCC(C)NCc1cc(Br)ccc1OC` (stereo unspecified): the inhibition was -1.49% (inactive).
As to `CCOC(=O)CSc1nc2c(sc(=S)n2CCc2ccccc2)c(=O)n1Cc1ccco1`, the inhibition is 50.2% (active).
Consider `O=[N+]([O-])c1ccc2c(c1)C(N1CCOCC1)/C(=C/C1(O)CCCCC1)O2` (stereo unspecified), for which the inhibition is -7.12% (inactive).
Next, `O=C(O)/C=C/c1cn(Cc2ccccc2)nc1-c1cccs1`: -1.31% (inactive); `COc1cccc(C(=O)Nc2nc3ccc(S(C)(=O)=O)cc3s2)c1`: 16% (inactive).
Next, `COc1ccccc1NC(=O)CCCc1c[nH]c2ccccc12`: -1.94% (inactive).
Regarding `O=C(C(c1ccccc1)c1ccccc1)N1CCN(CC(O)COc2ccccc2)CC1` (stereo unspecified), the inhibition was 9.16% (inactive).
`CC(=O)C1C(c2ccc(Cl)cc2)c2c(n[nH]c2C)CC1(C)O` (stereo unspecified): the inhibition was -0.37% (inactive).
`O=C(O)CSCC(=O)Nc1ccc(C(F)(F)F)cc1`: the inhibition was -3.47% (inactive).
Consider `CCOC(=O)N1CCN(C(=O)C2CCN(Cc3ccc(OC)cc3OC)CC2)CC1`, for which the inhibition is 53.4% (active).
With `Cc1ccc(Oc2cnn(-c3ccccc3)c(=O)c2Br)cc1` the figure was 46.6% (inactive); with `O=C(CCc1ccccc1)NNC(=O)c1ccc(Br)cc1`, -3.53% (inactive).
With `COc1ccc(/C=N/NC(=O)CNC(=O)c2ccc(S(=O)(=O)N3CCCC3)cc2)c(OC)c1` the figure was 28.7% (inactive).
With `CS(=O)(=O)N(CC(=O)NCc1ccco1)c1ccc2c(c1)OCO2` the figure was 7.89% (inactive); with `COCCCNCCOCCOc1ccc(Cl)cc1Br`, 91.2% (active); with `CCCn1c(N)c(C(=O)CSc2nc3ccccc3c(=O)n2-c2ccc(OC)cc2)c(=O)[nH]c1=O`, -3.93% (inactive).
Turning to `COc1ccc(C(=O)Nc2ncc3c(n2)-c2ccccc2CC3)cc1`, the inhibition is 33.3% (inactive).
Next, `COc1ccc(CCc2nnc(CCC(=O)NCc3cnn(-c4ccccc4C)c3)o2)cc1`: 6.37% (inactive); `O=C(COc1ccc(Cl)cc1[N+](=O)[O-])N1CCCCC1`: -1.15% (inactive); `CC1CCCN(CC(O)COc2ccc3c(c2)OCO3)C1` (stereo unspecified): 54.4% (active).
As for `CCOc1ccc(C(C)=O)cc1CSc1nnc(-c2ccncc2)n1CCOC`, the inhibition was 2.51% (inactive).
With `COc1ccc(S(=O)(=O)N2CCN(C(=O)c3cc(C)oc3C)CC2)cc1` the figure was 8.89% (inactive); with `COc1cccc(NC(=O)CC2C(=O)NCCN2C(=S)Nc2ccc(F)cc2)c1` (stereo unspecified), -2.74% (inactive).
With `CCCCNCc1ccc(SC)cc1` the figure was 76.3% (active).
Regarding `COc1ccc(-c2ccc(CCC(=O)O)n2-c2ccc(O)cc2)cc1`, the inhibition was -1.18% (inactive).
With `CC(=O)c1ccc(NC(=O)Nc2ccc([N+](=O)[O-])cc2C)cc1` the figure was -1.56% (inactive).
`Fc1ccc(COc2cccc(-c3n[nH]c(=S)o3)c2)cc1`: the inhibition was -2.62% (inactive).
For the compound `COc1ccc(N(C(=O)c2cccnc2)S(=O)(=O)c2ccc3c(c2)n(C)c(=O)n3C)cc1`, the inhibition is 0.4% (inactive).
Next, `Cc1ccc2nc(-c3ccc(SCC(=O)Nc4cc(C)on4)nc3)[nH]c2c1`: 64.8% (active).
Turning to `CCOc1ccc(C(=O)NC2CCN(C(=O)Nc3ccccc3OC)CC2)cc1`, the inhibition is -1.82% (inactive).
In the case of `CCOc1cc(/C=C2/C(=N)N3OC(C)=CC3=NC2=O)ccc1OC`, the inhibition was 2.63% (inactive).
Take `CCOC(=O)c1[nH]c2ccc(OC)cc2c1NC(=O)N1CCOCC1`: the inhibition is 2.48% (inactive).
With `CC(=O)c1c(C)[nH]c(C(=O)Nc2cc(S(=O)(=O)N(C)C)ccc2C)c1C` the figure was -6.9% (inactive); with `CC1CCCCN1S(=O)(=O)c1ccc(S(=O)(=O)N(CC(=O)Nc2ccccc2)Cc2cccs2)cc1` (stereo unspecified), -0.93% (inactive); with `O=C(Nc1ccc2ccccc2c1)/C(=C/c1cccc(Br)c1)NC(=O)c1ccco1`, 76.3% (active).
Turning to `COC(=O)C1=C(C)N(C)C(=S)NC1c1cc(OC)ccc1OC` (stereo unspecified), the inhibition was 3.3% (inactive).
Turning to `CC(C)n1c(C(O)c2ccccc2)nc2ccccc21` (stereo unspecified), the inhibition was 5.37% (inactive).
On to `COC(=O)C1=C(Nc2ccc(OC)cc2)C=C(C)C(C(=O)OC)C1c1ccc(C)cc1` (stereo unspecified), for which the inhibition was 24.6% (inactive).
Consider `O=C(CCNS(=O)(=O)c1ccc(Br)s1)NCc1ccccc1Cl`, for which the inhibition was 15.3% (inactive).
With `O=C(NCCc1c[nH]c2ccccc12)c1cc2ccccc2oc1=O` the figure was 1.33% (inactive).
With `C/C=C/C=C/C(=O)OCC(=O)Nc1ccc(Cl)cc1` the figure was 0.85% (inactive).
Next, `CN(C)c1ccc(C(CNC(=O)c2ccc(F)cc2)c2c[nH]c3ccccc23)cc1` (stereo unspecified): 96.3% (active); `O=C1C2C3C=CC(C3)C2C(=O)N1c1ccc(-c2nc3ccccc3c(=O)o2)cc1` (stereo unspecified): -7% (inactive).
As for `C[n+]1ccccc1C1CCCC/C1=N\Nc1ccc([N+](=O)[O-])cc1[N+](=O)[O-]` (stereo unspecified), the inhibition was -1.09% (inactive).
On to `CN(CCOc1ccccc1)Cc1nc2cc(Cl)ccc2c(=O)[nH]1`, for which the inhibition was 7.34% (inactive).
`COC(=O)c1ccc(NC(=S)NN2CCOCC2)cc1`: the inhibition was -9.83% (inactive).
Next, `Clc1ccc(C2=CSC3=Nc4cccc5cccc(c45)N23)cc1`: 99.4% (active); `COC(=O)C(NS(=O)(=O)c1ccc(F)cc1)c1ccccc1` (stereo unspecified): -1.84% (inactive).
`COc1ccc(N2CCN(C(=O)/C(C#N)=C/c3ccccc3)CC2)cc1`: the inhibition is 6.39% (inactive).
Next, `COc1cc(OC)c(C(=O)Nc2ccccc2-c2ccccc2)cc1OC`: 82.5% (active); `COc1ccc(C(CC(=O)O)NC(=O)Cc2ccccc2)cc1` (stereo unspecified): -6.94% (inactive).
As for `COC(=O)C1=C(C)N(C)C(=S)NC1c1ccccc1` (stereo unspecified), the inhibition is -3.63% (inactive).
With `CCOc1ccc(CN2CCCN(C)CC2)cc1` the figure was 54.1% (active); with `Cc1nn(-c2ccc([N+](=O)[O-])cc2)c(N)c1-c1ccccc1`, -4.1% (inactive); with `O=C(COC(=O)c1ccccc1C(=O)N1CCN(c2ccccc2)CC1)NCc1ccccc1`, -2.49% (inactive).
Next, `CCn1c(O)c(N=NC(=O)c2cccc(S(=O)(=O)N3CCCCC3)c2)c2ccccc21`: 3.18% (inactive); `CCC1CO/C(=C(\C(=C(Cl)Cl)N2CCOCC2)[N+](=O)[O-])N1` (stereo unspecified): -6.26% (inactive).
With `N#C/C(=C/c1cccc([N+](=O)[O-])c1)c1nnc2n1CCCCC2` the figure was 81.3% (active); with `Cc1ccc(S(=O)(=O)C(C#N)c2nc3ccccc3nc2N2CCCC2)cc1C` (stereo unspecified), -2.26% (inactive).
In the case of `COc1ccc(NC(=S)NCCN2CCC(C)CC2)cc1`, the inhibition was 23.9% (inactive).
Next, `COc1ccc(OCC(O)CNC(=O)Nc2ccc(Cl)cc2)cc1` (stereo unspecified): -4.73% (inactive).
Regarding `COc1ccc(NC(=O)Nc2ccc3nc(C)c(C)nc3c2)cc1`, the inhibition was 6.7% (inactive).
Next, `CC(=O)Nc1ccc(OCC(=O)NCc2ccc(C)cc2)cc1`: -6.13% (inactive).
Next, `O=C(c1ccc(F)cc1)N1CCCC(c2nc(-c3cccs3)no2)C1` (stereo unspecified): 5.3% (inactive); `COc1cc(S(=O)(=O)N2CCOCC2)ccc1NC(=O)COc1ccc(N(C)S(=O)(=O)c2ccc(C)cc2)cc1`: 94% (active).
With `NS(=O)(=O)c1ccc(NC(=O)COC(=O)c2ccco2)cc1` the figure was 0.53% (inactive); with `O=C1/C(=C\c2cccnc2)CN(Cc2ccccc2)C/C1=C\c1cccnc1`, 100% (active); with `O=C(NCCN1CCOCC1)c1cc(Sc2cccc(Cl)c2)nc2ccccc12`, 1.33% (inactive).
On to `CCCC(=O)Nc1nnc(-c2ccccc2)o1`, for which the inhibition is -6.09% (inactive).
Regarding `COC(=O)c1c(NC(=O)CN2CCN(S(=O)(=O)c3ccccc3[N+](=O)[O-])CC2)sc2c1CCC(C)C2` (stereo unspecified), the inhibition is 76.2% (active).

The term inhibition denotes the relative decrease from the control value, in per cent.
